Measured values reported in the supplement of paper PMC3334620.
The full ranking holds about 33,000 sequences; the median of “E-score (-0.5 to 0.5)” is about -0.013, and the highest 2% start at about 0.3. The sample holds the highest values, similar sequences and a random draw of the others, so the mix is not that of the screen.

What follows are sequences tested against T1, Msn1 (UniProt P22148) (assay: PBM E-score (8-mer binding enrichment) (E-score (-0.5 to 0.5)); higher = stronger / more preferred TF binding). Conditions: protein concentration: 200 nM; construct: GST-full length.
T1 sequence: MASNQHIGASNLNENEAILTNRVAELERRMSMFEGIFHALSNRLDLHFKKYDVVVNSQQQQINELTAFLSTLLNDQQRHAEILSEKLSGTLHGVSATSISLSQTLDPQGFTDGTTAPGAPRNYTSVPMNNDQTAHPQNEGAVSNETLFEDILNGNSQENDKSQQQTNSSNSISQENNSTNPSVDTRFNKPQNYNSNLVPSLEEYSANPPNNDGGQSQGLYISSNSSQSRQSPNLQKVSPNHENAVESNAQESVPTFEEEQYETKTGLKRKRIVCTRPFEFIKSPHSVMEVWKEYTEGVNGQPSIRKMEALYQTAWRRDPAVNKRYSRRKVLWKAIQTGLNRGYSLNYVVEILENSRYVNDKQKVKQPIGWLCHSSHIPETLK
Protocol: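 Universal 'all 10-mer' protein binding microarrays (Agilent AMADID 015681) probed with GST-tagged S. cerevisiae TFs (full-length or DBD) made by in vitro transcription/translation (PURExpress), about 100-200 nM. Bound TF was detected with fluorescent anti-GST. Each ungapped 8-mer (which stands for itself and its reverse complement) is scored by the PBM enrichment score (E-score), a modified Wilcoxon-Mann-Whitney statistic from -0.5 to +0.5, computed with the Universal PBM Analysis Suite. Scale: above 0.35 generally sequence-specific binding.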

| Sequence | PBM E-score |
| --- | --- |
| ACGGGACC | -0.247 |
| AAGGACCT | 0.0694 |
| AACAAAAA | 0.15 |
| ATATGTCA | 0.401 |
| TCACTTCA | -0.0878 |
| GCCAAGCA | -0.199 |
| ATGGAGCG | -0.0801 |
| CTGGGACA | 0.444 |
| CCGATTTA | 0.109 |
| AGAATGTC | 0.459 |
| AAGCTCGT | 0.0392 |
| CCAGCGCG | -0.158 |
| GAGGGAGA | -0.218 |
| CTAGCTCA | -0.0294 |
| CTGGGGCC | -0.384 |
| GGGTACAA | 0.198 |
| CAAAGGGC | -0.0864 |
| AAAATTGG | 0.00283 |
| GACGGCTC | -0.211 |
| GCTGTCCA | 0.159 |
| CCAAATAG | -0.0591 |
| CTGGGCCC | -0.252 |
| GATTGCAC | 0.0495 |
| ACGTCCGA | -0.00037 |
| AGGGAGGG | -0.283 |

| Sequence | PBM E-score |
| --- | --- |
| TGGACACA | 0.427 |
| CCCTAGCA | -0.119 |
| ACATATCA | 0.319 |
| CTGTCCAC | 0.184 |
| AAACGTCC | 0.317 |
| CTCAGACA | 0.317 |
| ACATGTCG | 0.311 |
| TATTGGCA | 0.0554 |
| ACATTAAC | 0.254 |
| ATACCTAG | -0.0479 |
| AGAGGACC | -0.208 |
| CGATGACG | -0.158 |
| ATCCGGAA | 0.215 |
| TACAAACA | 0.301 |
| CCACAAGC | -0.0513 |
| AGTGTCTA | 0.188 |
| GCCAGTCA | -0.117 |
| CTTGGGTC | -0.123 |
| AGTTGTCA | 0.295 |
| ACTGAACA | 0.0547 |
| AGTTTGTA | 0.182 |
| ACATATGG | 0.262 |
| CCATATCA | 0.0259 |
| CGACATAA | 0.286 |
| ACGGCCGT | -0.204 |

| Sequence | PBM E-score |
| --- | --- |
| CATTTGTA | 0.36 |
| CGGGACCA | -0.152 |
| AGAGATTG | -0.0815 |
| ACTGTCCA | 0.0386 |
| CGTACTAA | 0.093 |
| GACGTCAA | -0.00044 |
| ACAAGTCG | 0.0205 |
| ACATTTGA | 0.311 |
| AACATTAC | -0.108 |
| TAGACACA | 0.163 |
| GGGTTAGA | -0.178 |
| ATGTCATA | 0.448 |
| GGAGACCA | -0.0845 |
| ACTTCGCT | -0.0222 |
| CTTTATGA | 0.0103 |
| TGTCTCAA | 0.384 |
| CTAAGTCC | -0.0602 |
| TCATATGA | 0.297 |
| GGTCTAAA | -0.0883 |
| AGTGGGGA | -0.185 |
| CAAAGACC | -0.0488 |
| CCCAGCCA | -0.156 |
| CTGGTACC | -0.121 |
| AGACAATC | 0.359 |
| ACTCGAGT | 0.14 |

| Sequence | PBM E-score |
| --- | --- |
| ATTGTCCA | 0.466 |
| ACTATGGG | -0.169 |
| AGATTGCC | -0.0449 |
| GAAGGACC | -0.139 |
| ATCTATCC | -0.0249 |
| ATTGTCAG | 0.218 |
| CGCGTGTC | 0.344 |
| AATTGTAT | 0.155 |
| CGCTACAC | -0.231 |
| CGAGGACG | 0.0859 |
| ATTACGCG | -0.059 |
| CACAAAGC | 0.161 |
| AGATTTTC | 0.0741 |
| AGTGTCCC | 0.375 |
| ATCTGTTA | 0.183 |
| ACACAAAC | 0.0132 |
| CTCCTTAA | -0.0988 |
| CAGGTTGG | -0.102 |
| CTTTTGTC | 0.455 |
| CTGAGAGA | -0.0585 |
| CCAGCTAG | -0.16 |
| CGACCCCA | -0.177 |
| AAGCTCCA | -0.219 |
| ATAGACGA | 0.0929 |
| CGCCCTTA | -0.0904 |

| Sequence | PBM E-score |
| --- | --- |
| CGGTCGCA | -0.0568 |
| AAGGCCAA | -0.2 |
| CATTCTAG | -0.0107 |
| ACATTTCA | 0.363 |
| ATCCGAAC | -0.00081 |
| ACGTCCTA | 0.354 |
| GGCAAACC | -0.244 |
| ACATACAG | 0.167 |
| CGATTGTA | 0.088 |
| ACCGAATG | -0.0786 |
| AGTTCTCC | -0.205 |
| GGGGACAC | 0.28 |
| ACGTCGCT | -0.211 |
| ATGGACAT | 0.484 |
| ACCGCAAG | -0.0142 |
| CTGGAGTC | -0.182 |
| ATTTGGAG | -0.0358 |
| CAGGGACC | -0.273 |
| ACATACAC | 0.207 |
| CTCCTTCA | -0.3 |
| AACCGACC | -0.0206 |
| ATCACCTA | 0.0704 |
| ACAAATGG | 0.345 |
| AGACAATG | 0.295 |
| ATCGTGCG | 0.306 |

| Sequence | PBM E-score |
| --- | --- |
| CTGTCATC | 0.0737 |
| AGACACAG | 0.131 |
| CGGGGACA | 0.396 |
| CGGACCAA | 0.256 |
| AGCAGTTG | -0.0796 |
| ACTTGTGA | -0.103 |
| CATCAGAA | 0.00838 |
| GCACAAGA | -0.0415 |
| ATAGGTTG | -0.0907 |
| CAGCCTAC | -0.125 |
| ATGACAAG | 0.298 |
| ACCTTCTC | -0.183 |
| CAACTTTC | -0.0177 |
| AAGCAAAG | -0.064 |
| CGACAATC | 0.113 |
| CATATTCC | 0.0363 |
| AGGCATGA | -0.183 |
| ACGTTAGT | 0.0228 |
| CTCAGTCA | -0.173 |
| GATGACAA | 0.336 |
| CATGGACC | -0.0789 |
| GTGTCCTA | 0.468 |
| CGTGTCCA | 0.424 |
| CACAAGGA | 0.0619 |
| CAATTTCC | 0.0903 |

| Sequence | PBM E-score |
| --- | --- |
| GCTCTGCC | -0.281 |
| CATGGACG | 0.137 |
| CGACAACC | 0.0461 |
| AGCCTCAC | -0.223 |
| CGGACGAG | 0.0588 |
| CACACCCC | -0.293 |
| GGAAAGAC | -0.0443 |
| CCCTCGAA | -0.0781 |
| ATGAGACA | 0.358 |
| ATACATAA | 0.21 |
| GACATGAC | 0.335 |
| AGTCCAAA | 0.214 |
| ACCAGGAC | 0.329 |
| GCGCGATA | 0.119 |
| GTTGTCCA | 0.381 |
| AAGCTGCG | 0.00828 |
| GTCGAGTA | -0.0563 |
| AGGGTCGC | -0.229 |
| CCACTTGC | -0.132 |
| CATGTCAA | 0.236 |
| CGGACGGA | -0.00604 |
| CGTGTCGA | 0.0442 |
